Shown are actives, neighbours in structure and some others; about 4.2% of the full set was active somewhere.
hgDAF12 agonist: activates the H. glycines DAF-12 receptor ligand-binding domain; HEK293 GAL4-hgDAF12 UAS-luciferase reporter, agonist luminescence; normalized to butyrate control; activation, % at 6.8 µM; hit rate 1.8% among 370,000;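 active means activation above a cutoff set at the mean of all screened compounds plus 3 SD, cut at about 10% in these data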;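 further: 0% = DMSO wells and 100% = sodium butyrate wells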
ssDAF12 agonist: S. stercoralis DAF-12 activation, primary screen; HEK293 ssDAF-12/GRIP1 lit1-tk-luc reporter, luminescence; % of 3 µM dafachronic acid response; activation, % at 6.8 µM; hit rate 1% among 370,000;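 active means activation above the mean over all tested compounds plus 3 SD, cut at about 0.9% in these data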;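 further: 0% = DMSO-only wells and 100% = 3 µM delta7-dafachronic acid wells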
hcDAF-12 act: activators of H. contortus DAF-12 nuclear receptor. HEK293 hcDAF-12 lit1-tk-luc reporter, luminescence; 0% DMSO, 100% Δ7-dafachronic acid. hit rate 1.4% among 370,000. activation, % at 6.8 µM;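 active means activation above the mean of all tested compounds plus 3 SD, cut at about 5.5% in these data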;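 further: 100% = response to 3 µM Δ7-dafachronic acid high control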
DAX1 StAR inh: inhibitors of DAX1 repression of SF-1 activated StAR promoter; HEK293T StAR-luciferase reporter, SF-1/DAX-1 repression relief; inhibition, % at 6.8 µM; hit rate 1.1% among 370,000;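 active means inhibition above the mean over all tested compounds plus 3 SD, cut at about 3.6% in these data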;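 further: 0% = DAX-1 cells with DMSO and 100% = cells lacking DAX-1 with DMSO; higher inhibition means more luminescence from relief of DAX-1 repression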
SMARCA2 activ: SMARCA2 function activation, primary screen; AID 652017; MG213 cells, MMTV-luciferase reporter, dexamethasone, overnight; hit rate 1% among 370,000; activation, % at 9.1 µM; in the data active means activation above about 7.8%;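 further: 0% = vehicle wells and 100% = reference activator wells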
LXR ag: LXR-beta agonism as hcDAF-12 counter-screen | shares compounds with hcDAF-12 act | AID 743027 | HEK293 Gal4-LXR tk-luc reporter, luminescence, 24 h; normalized: DMSO 0%, positive control 100% | 3,400 tested, under 10 active | activation, % at 6.8 µM;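 active means mean percent activation of the reporter above a cutoff set as the average over tested compounds plus their standard deviation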
Target sequence (P55055 whole entry, looked up, the tested form may be a part): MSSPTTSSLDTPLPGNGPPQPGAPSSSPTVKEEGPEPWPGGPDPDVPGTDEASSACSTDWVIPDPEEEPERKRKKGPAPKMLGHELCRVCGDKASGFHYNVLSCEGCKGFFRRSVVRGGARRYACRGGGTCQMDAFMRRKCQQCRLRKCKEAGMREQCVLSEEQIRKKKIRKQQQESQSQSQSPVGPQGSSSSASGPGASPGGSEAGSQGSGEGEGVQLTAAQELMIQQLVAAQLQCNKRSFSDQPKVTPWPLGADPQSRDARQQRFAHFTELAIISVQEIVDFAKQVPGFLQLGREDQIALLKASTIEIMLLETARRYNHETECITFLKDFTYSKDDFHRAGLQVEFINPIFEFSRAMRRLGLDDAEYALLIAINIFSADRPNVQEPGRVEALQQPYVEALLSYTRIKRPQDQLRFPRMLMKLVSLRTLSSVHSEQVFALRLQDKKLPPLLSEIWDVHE
hcDAF12 conf: hcDAF-12 agonism, confirmation assay; shares compounds with hcDAF-12 act; HEK293 hcDAF-12 lit1-tk-luc reporter, luminescence; % of Δ7-dafachronic acid response; activation, % at 6.8 µM; hit rate 61% among 3,400;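 active means mean activation across triplicate tests above the threshold derived from the earlier primary screen, cut at about 5.5% in these data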;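 further: 0% = DMSO only wells and 100% = 3 µM Δ7-dafachronic acid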
* hit, by the source's call; . = no result given.

SMILES	hgDAF12 agonist	ssDAF12 agonist	hcDAF-12 act	DAX1 StAR inh	SMARCA2 activ	LXR ag	hcDAF12 conf
O=c1[nH]c2ccccc2nc1/C=C(\O)c1cccs1	10*	0	7.8*	2	5	1	13*
O=C(COC(=O)c1ccc2c(c1)C(=O)N(Cc1ccncc1)C2=O)Nc1ccccc1[N+](=O)[O-]	1	0	7.0*	1	1	0	6.2*
Cc1nc2ccccc2nc(C)c1=NO	12*	1.0*	8.6*	4.1*	4	0	4
C=CCN=C1NC(c2ccc(C(F)(F)F)cc2)C(C(=O)OC)=C(C)N1Cc1ccccc1C(F)(F)F (stereo unspecified)	3	-1	1	1	-2	.	.
C=CCN1C(=O)[C@@H](CC(=O)NCCCOC)[C@]2(C(=O)OCC)CCCCC/C=C/12	0	-1	0	1	-4	.	.
Clc1ncccc1-c1nnn(-c2ccccc2)n1	13*	0	6.8*	2	7	2	7.0*
O=C(Nc1ccc2c(c1)Cc1ccccc1-2)c1ccc(Br)o1	6	-1	-1	0	2	.	.
Cc1ccc(F)c(CNC(=O)C2(C)CCCN2C(=O)C(C)C)c1F (stereo unspecified)	1	-1	5	0	-1	.	.
CCC(=O)Oc1ccc(-c2cnc3ccccc3n2)cc1	11*	1	7.1*	3	4	2	10*
O=C(Nc1ccccc1Cl)c1csc(-c2cccnc2)n1	9	2.8*	7.6*	0	1	0	6.7*
O=C(NCc1ccccc1)Nc1ccccc1C(=O)N1CCCC1	-2	-1	2	1	-4	.	.
Cc1ccccc1C(=O)O/N=C(\N)c1ccccc1	8	0.9*	10*	3	4	2	25*
c1ccc2c(C3=NNC(=NC4CCCCC4)SC3)c[nH]c2c1	3	1.5*	9.3*	0	5	0	5
CN(C)c1ccc(-c2cc3ccccc3c(=O)o2)cc1	20*	1.7*	9.5*	3	7	2	16*
CCOC(=O)C1(C)CCCN1C(=O)c1ccccc1F (stereo unspecified)	2	-1	7.1*	0	-3	0	0
O=C(NCCN1CCC(Cc2ccccc2)CC1)C1CCCN(S(=O)(=O)c2cccs2)C1 (stereo unspecified)	-2	-2	-4	-3	-4	.	.
CCN1c2ccccc2NC2C1C(C(C)=O)C(=O)N2c1ccc(Cl)cc1 (stereo unspecified)	-3	0	8.8*	0	0	0	0
CCN(CC)C(=O)CC[C@@H]1CC[C@]2(CCCN(S(C)(=O)=O)C2)O1	-1	-1	1	0	0	.	.
CCOc1cc(CCNC(=O)c2cc(-c3ccccc3)c(N3CCOCC3)s2)ccc1OC	-3	-2	-5	-3	-3	.	.
N/C(=N/OCc1cccc([N+](=O)[O-])c1)c1nonc1N	0	-1	-3	-1	-3	.	.
Cc1c(C(=O)NC(C)c2ccccn2)oc2c(Cl)cccc12 (stereo unspecified)	-1	0	5	-1	1	.	.
C[C@H]1[C@@H](OC(=O)Nc2ccccc2F)CC[C@@]23CCCN2C(=O)CCC[C@@H]13	-1	-1	-1	.	.	.	.
Cc1ccccc1N=Nc1c(O)[nH]c2ccccc12	11*	2.2*	6.6*	0	3	1	16*
S=C1NC2(CCCC2)Nc2ccccc21	3	0	6.7*	0	-1	0	5
NC1=NC(=O)/C(=C\c2ccc(-c3ccc(Cl)cc3)o2)S1	5	0.9*	6.5*	0	4	0	7.7*
SMILES	hgDAF12 agonist	ssDAF12 agonist	hcDAF-12 act	DAX1 StAR inh	SMARCA2 activ	LXR ag	hcDAF12 conf
Cn1c(N)c(C(=O)COC(=O)CCCN2C(=O)c3ccccc3C2=O)c(=O)n(C)c1=O	-2	-1	1	1	-2	.	.
O=C(/C=C\Nc1cccc(F)c1)c1cccs1	8	1.5*	9.8*	3.6*	5	2	18*
C(=C\c1ccc2ccccc2n1)/c1ccccc1	6	1.3*	14*	2	1	1	13*
COC(=O)[C@]12C[C@H](CC(=O)N3CCCCC3)C(=O)N(CCc3ccc(OC)c(OC)c3)C1=C[C@H](C(C)C)O[C@@H]2C1CC1	4	-1	-1	0	-1	.	.
Cc1sc2ncnc(N/N=C/c3ccccc3O)c2c1C	7	0	7.2*	0	4	0	0
O=C(N1CCC(C(O)(c2ccccc2)c2ccccc2)CC1)n1ncc(C(O)(c2ccccc2)c2ccccc2)n1	-11	-2	-5	.	.	.	.
CCCCn1nnnc1C(c1ccccc1)N1CCN(c2ccc(C(F)(F)F)cn2)CC1 (stereo unspecified)	-3	-1	-1	-3	-4	.	.
Cc1ccc2[nH]c(=O)c(CN(Cc3ccccc3)Cc3nnnn3C3CCCC3)cc2c1	10	2.5*	14*	4	0	0	1
CSc1nsc(NN)n1	11*	0	7.7*	1	4	0	5
CCCCN(C(=O)c1cccc(S(=O)(=O)N2CCOCC2)c1)c1c(N)n(CCC)c(=O)[nH]c1=O	2	-1	8.2*	0	0	0	2
COC(=O)C1=C(C)N(Cc2ccc(F)cc2)C(=S)NC1c1ccc(F)cc1 (stereo unspecified)	-3	-1	-2	0	-4	.	.
O=C(Nc1ccc2c(c1)OCO2)c1noc2c1CCCCC2	12*	0	9.0*	4.4*	2	1	6.1*
COc1ccc(OCc2cc(C(=O)N(Cc3nccn3C)C(C)C)no2)c2ccccc12	7	0	7.3*	-1	0	0	6.9*
O=C1c2ccccc2S(=O)(=O)c2cc(N3CCOCC3)ccc21	8	0	6.6*	3	5	1	4
CC(=O)Nc1c(-c2ccc3ccccc3c2)nc2ccccn12	9	1.9*	7.6*	2	7	1	7.3*
C[C@H]1[C@@H](OC(=O)NCc2ccc(Cl)cc2)CC[C@@]23CCCN2C(=O)CCC[C@@H]13	-1	-1	0	.	.	.	.
O=C(c1ccc([N+](=O)[O-])o1)N1CCc2ccccc21	-1	0	0	-1	2	.	.
O=C(N/N=C/c1ccc(O)cc1)c1ccncc1	-1	-1	-1	0	-2	.	.

Bioassay records from PubChem BioAssay.
